High-throughput results from PubChem BioAssay.
SW480 rereplic: A quantitative high throughput screen for small molecules that induce DNA re-replication in SW480 colon adenocarcinoma cells. Potency, µM (highest dose often 46.1 µM), without a hit: at the highest dose re-replication activation, usual class: activators. 1.8% of 340,000 active. AID 624297, 2012. SW480 DNA re-replication, Hoechst DNA content imaging, 48 h; also: % of control where 0% means no effect; nearly all actives have a fitted effect of over 55% in size
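SW480 cells exposed to compounds for 48 hr at 37 C, 5% CO2, then Hoechst-stained 40 min. Nuclear DNA content imaged by fluorescence scanning (405 nm excitation, 500-530 nm emission); re-replication scored as increased high-intensity nuclei.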
KB-V1 MDR tox: qHTS assay for MDR1-selective chemotherapeutics: Primary screen using the drug-selected MDR subline cells KB-V1. Potency, µM (highest dose often 46.1 µM), usual class: cytotoxic. KB-V1 MDR cells viability, CellTiter-Glo, 72 h. AID 1347076, 2019. 3.4% of 400,000 active; also: % is scaled to controls: 0 for no effect and ±100 for the full control effect; nearly all actives have a fitted effect of over 60% in size
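Readout: CellTiter-Glo luminescence, 10 min after addition. Cells: KB-V1 MDR subline, 72 h at 37 degrees C with compound. Analysis: corrected, normalized data fitted to concentration-effect curves.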
PTAP TSG101 blk: qHTS Assay for Iinhibitors of HIV-1 Budding by Blocking the Interaction of PTAP/TSG101 | Fluorescence polarization, FITC-PTAP peptide / Tsg101 binding | Potency, µM (top dose mostly 115 µM), for inactives: at the top dose activity change, negative = inhibition, hits mostly inhibitors | 340,000 tested, under 10 active | AID 493005, 2010 | Tumor susceptibility gene 101 protein (Homo sapiens), Q99816; active = well fitted inhibition curve with a large enough effect in the main read-out, with a control signal flat, not every such curve was filed as active; inconclusive = small, poorly fitted or top-dose-only effect, or effect the other way, or a change in a side signal; inactive = no such curve, though single readings can be large or run the other way; also: % of control where 0% means no effect
Target sequence (Q99816 whole entry, looked up): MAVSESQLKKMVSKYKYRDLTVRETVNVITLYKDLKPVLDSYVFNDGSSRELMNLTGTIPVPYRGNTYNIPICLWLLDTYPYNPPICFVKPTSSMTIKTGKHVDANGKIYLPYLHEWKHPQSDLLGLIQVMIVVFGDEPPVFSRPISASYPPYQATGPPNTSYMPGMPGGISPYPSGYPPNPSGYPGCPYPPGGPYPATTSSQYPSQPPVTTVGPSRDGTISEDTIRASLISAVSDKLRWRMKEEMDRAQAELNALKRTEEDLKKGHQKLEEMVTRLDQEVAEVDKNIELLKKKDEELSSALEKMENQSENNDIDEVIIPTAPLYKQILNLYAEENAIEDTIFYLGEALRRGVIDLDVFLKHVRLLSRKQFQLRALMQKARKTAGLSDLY
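FP read-out: FITC-PTAP peptide, 50 nM final, binding Tsg101 binding domain, 10 uM final; 20 min, r.t.; 10 mM HEPES pH 7.5, 0.15 M NaCl, 0.01% Tween 20, 3 mM EDTA, 0.1 mM TCEP.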
MCF10A rerep: A quantitative high throughput screen for small molecules that induce DNA re-replication in MCF 10a normal breast cells; MCF 10A DNA re-replication, Hoechst nuclear intensity, 48 h; Potency, µM (top dose mostly 46.1 µM), for inactives: at the highest dose activity, positive = re-replication, actives largely listed as activators; 2.9% of 350,000 active; also: % of control where 0% means no effect; nearly all actives have a fitted effect of over 50% in size
RGS4 inhibitor: Inhibitors of Regulator of G Protein Signaling (RGS) 4: qHTS; Regulator of G-protein signaling 4 (Homo sapiens), P49798; Transcreener GDP fluorescence polarization, RGS4-accelerated GTP hydrolysis; Potency, µM (top dose mostly 114 µM), inactives show at the top dose activity change, negative = inhibition, most hits filed as inhibitors; 0.039% of 390,000 active; also: % is scaled to controls: 0 for no effect and ±100 for the full control effect; nearly all actives have a fitted effect of over 75% in size
Target sequence (P49798 whole entry, looked up): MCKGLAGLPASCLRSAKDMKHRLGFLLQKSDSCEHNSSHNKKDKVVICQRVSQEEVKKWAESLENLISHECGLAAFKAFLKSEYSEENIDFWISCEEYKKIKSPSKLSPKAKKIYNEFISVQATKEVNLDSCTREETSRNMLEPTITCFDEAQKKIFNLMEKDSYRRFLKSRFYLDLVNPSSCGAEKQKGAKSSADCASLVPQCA
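MLSMR compounds (23 nl, pin-transferred) preincubated 10 min at room temperature with a 500nM (2x) first reagent, then RGS4 at 900nM (2x) plus Transcreener GDP mix added; fluorescence polarization (620/688 nm) read before and after 90 min at 30 °C.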
KB-3-1 cytotox: qHTS assay for MDR1-selective chemotherapeutics: Primary screen using the parental adenocarcinoma cell KB-3-1 | KB-3-1 viability, CellTiter-Glo ATP luminescence, 72 h | Potency, µM (titrated, usually from 46.1 µM), most hits filed as cytotoxic | 1.4% of 400,000 active | AID 1347075, 2019; also: % is scaled to controls: 0 for no effect and ±100 for the full control effect; nearly all actives have a fitted effect of over 60% in size
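Using CellTiter-Glo luminescence, growth of non-resistant KB-3-1 adenocarcinoma cells is assessed 72 h after pin-tool compound addition at 37 °C. Normalized responses across the concentration series yield fitted curves.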
An asterisk follows results filed as active; i = inactive; u = inconclusive; x = no result shown; [ ] = another dose, or the depositor's remark. A selection: hits, their analogues and other compounds. The true share with any hit is near 6.6%. Unless noted, calls follow the shape of the dose curve; as a rule, active = well fitted curve in the direction sought with a large enough effect; inconclusive = small, poorly fitted or top-dose-only effect, or another doubt; inactive = no such curve, though single readings can be large; an effect the other way counts as inactive or inconclusive. Potency is read from the fitted curve at half-maximal effect.

SMILES	SW480 rereplic	KB-V1 MDR tox	PTAP TSG101 blk	MCF10A rerep	RGS4 inhibitor	KB-3-1 cytotox
Cn1c(=O)[nH]c(=O)c2c1nc(N1CCNCC1)n2Cc1ccccc1Cl	-37.9%	i	-1.4%	2.91µM*	-11.5%	i
Cc1nn(-c2ccc(F)cc2)c(-n2cccc2)c1C(=O)NCCCN1CCN(c2cccc(Cl)c2)CC1	x	10.3µM*	x	x	12.1%	u
O=C(Nc1ccc(F)cc1)c1cc(S(=O)(=O)N2CCOCC2)cs1	u	i	-3.1%	-0.5%	0.2%	i
O=C(/C=C/c1cccc([N+](=O)[O-])c1)N1CCN(Cc2ccc3c(c2)OCO3)CC1	-11.0%	i	-0.8%	10.4%	6.0%	i
Cc1ccc(C)c(CSc2nc3c([nH]c4ccccc43)c(=O)n2C)c1	x	x	x	x	-0.6%	x
O=C(Nc1ccc([N+](=O)[O-])cc1)Nc1nc(-c2ccc(Cl)s2)cs1	-45.4%	u	-2.5%	2.91µM*	-5.4%	2.91µM*
Cc1ccc(NS(=O)(=O)c2ccc3c(c2)C(Cl)(Cl)C(=O)N3)cc1C	x	i	x	x	x	i
Cc1ccc(Nc2nc(NCc3ccco3)nc3nccnc23)cc1	x	i	x	x	30.5%	u
COc1ccc(-c2nnc(CSc3ncnc4sc5c(c34)CCC5)o2)cc1OC	u	20.6µM*	3.9%	-1.8%	-46.8%	i
COC(=O)c1ccccc1NC(=O)CSc1ccccc1	-9.7%	i	-1.9%	-2.3%	-25.5%	i
CCOc1ccc(S(=O)(=O)n2nc(C)c(S(=O)(=O)N3CCCCC3)c2C)cc1	x	u	x	x	6.8%	i
CCn1c(-c2ccccc2)c(C(=O)CCl)c2ccccc21	u	u	-2.9%	23.1µM*	-14.6%	i
Cc1cc(N)ncc1[N+](=O)[O-]	-5.9%	i	-9.4%	0.4%	9.4%	i
CC(C)COc1ccccc1C1CC(=O)Nc2cc3c(cc21)OCO3 (configuration not stated)	x	u	x	x	10.0%	6.51µM*
COCCNC(=O)CCCn1c(SCc2ccccc2C)nc2c(sc3ccccc32)c1=O	x	x	x	x	-1.2%	x
COc1cc(/C=N/N=C2/NC(=O)C(Cc3ccccc3)S2)ccc1O (configuration not stated)	27.5%	u	-1.2%	18.4µM*	-5.9%	i
Cc1cc(O)c2c(c1O)C(=O)[C@]13C(=C2O)C(=O)[C@@H]2[C@@H](O)[C@H]1[C@@H]1[C@H](O)[C@H]3C(=O)C3=C(O)c4c(O)cc(C)c(O)c4C(=O)[C@]312	5.4%	i	-18.0%	-55.1%	u	1.16µM*
CCCC1(c2ccccc2)NC(=O)N(CC(=O)c2[nH]c(C)c(C(=O)OCC)c2C)C1=O (configuration not stated)	10.9%	23.1µM*	-3.9%	26.4%	-31.2%	u
COc1ccc(-c2csc3ncnc(Nc4ccc(OC)c(OC)c4)c23)cc1	x	u	x	x	-22.6%	i
COc1ccc(-c2nc(CN3CCN(c4cc(C)nc(C)c4)CC3)c(C)o2)c2ccccc12	u	i	-4.3%	16.4µM*	14.5%	u
COc1cc(/C=C2/NC(=O)N(Cc3ccccc3F)C2=O)cc(OC)c1OC	-11.2%	0.184µM*	-2.6%	4.2%	-8.9%	i
COc1ccc(C2(CNC(=O)c3ccc(OC)c([N+](=O)[O-])c3)CCCCC2)cc1OC	-92.1%	2.59µM*	-1.1%	1.7%	11.5%	i
Cc1c(-c2ccc(Br)cc2)nc2ccccn12	-3.6%	20.6µM*	0.0%	u	27.9%	i
COc1cccc(C(=O)N(Cc2nc(-c3ccc(Cl)cc3)no2)C(C)C)c1OC	x	i	x	x	9.8%	i
C=CCN(CC=C)C(=S)NC(=O)c1ccc([N+](=O)[O-])cc1	3.66µM*	u	-1.6%	u	-0.4%	u
SMILES	SW480 rereplic	KB-V1 MDR tox	PTAP TSG101 blk	MCF10A rerep	RGS4 inhibitor	KB-3-1 cytotox
COc1ccc(CCn2c(=N)c(C(=O)NC3CCCC3)cc3c(=O)n4cccc(C)c4nc32)cc1	u	u	-1.3%	248.3%	-13.3%	u
Cc1ccnc2ccc(N)cc12	x	i	x	x	x	i
Clc1ccc2c(NCc3cccs3)ncnc2c1	0.7%	i	3.3%	6.8%	1.9%	u
NN1C(=O)NC(c2ccccc2)(c2ccccc2)C1=O	11.3%	i	-0.4%	0.731µM*	4.7%	i
COc1ccccc1-c1nn(-c2ccccc2)cc1C(=O)NCC(c1ccco1)N1CCCC1 (configuration not stated)	-7.0%	i	-5.1%	14.7%	27.5%	i
COc1ccc(-c2c/c(=N\c3nc(-c4ccccc4)c(C)s3)c3ccccc3o2)cc1O	u	5.8µM*	-0.7%	u	8.3%	5.17µM*
COc1cc(C=C2C(=O)c3ccccc3C2=O)cc(OC)c1OC	0.6%	i	-0.7%	-0.4%	-20.3%	i
COc1ccc(S(=O)(=O)N2CCN(CC(=O)Nc3ccc(Cl)c(C(F)(F)F)c3)CC2)cc1	x	u	x	x	-2.7%	i
C=CCN1C(=O)C2(NC(=O)c3ccccc3N2)c2ccccc21 (configuration not stated)	18.4µM*	u	-4.6%	u	-9.7%	u
COc1cc(SC)ccc1C(=O)NCCc1ccccc1	u	i	-1.2%	u	-4.3%	u
COc1ccccc1[C@H]1C(c2cccc(C)c2)=NN(c2ccccc2)[C@@H]1CO	0.326µM*	i	-4.6%	u	19.1%	i
O=C(Cn1cnc2c(nnn2Cc2ccc(F)cc2)c1=O)Nc1ccc2c(c1)OCCO2	u	i	-5.7%	16.4µM*	-12.3%	i
COc1ccc(CN(C)C(=O)c2cccc(NC(=O)CC3SC(N4CCCCC4)=NC3=O)c2)c(OC)c1 (configuration not stated)	6.51µM*	i	-6.9%	u	11.9%	16.4µM*
Cc1ccc(NC(=O)c2cc(S(=O)(=O)N3CCOCC3)cs2)cc1	2.8%	i	-0.5%	0.2%	24.8%	i
CC1=Nn2c(nnc2-c2ccccc2F)SC1	-5.4%	i	-5.6%	685.9%[0.0737 µM]	9.7%	i
COCCNC(=O)CSc1nc2cc(OC)c(OC)cc2c(=O)n1Cc1ccc(OC)cc1	7.5%	2.59µM*	-0.9%	14.0%	18.8%	i
Cc1ccc(C)c(NC(=O)C2(C)CC3c4ccccc4C2c2ccccc23)c1 (configuration not stated)	13.1%	i	-9.8%	0.1%	19.1%	i
CCN(CC)c1ccc(/C=N/NC(=S)NCc2ccco2)cc1	u	u	-1.5%	u	-22.9%	18.4µM*
CCCOc1ccc(-c2c(=O)n(OCc3ccc([N+](=O)[O-])cc3)c3ccccc3[n+]2[O-])cc1	2.0%	u	-1.8%	4.5%	-3.5%	i
CCOC(=O)C(C)(C)N(Cc1ccccc1C)S(=O)(=O)c1ccc(Cl)c([N+](=O)[O-])c1	u	i	-7.4%	18.4µM*	-24.4%	i
